# Laboratory results: PubChem BioAssay (NCI)
# The panel holds about 83,000 compounds, 20% with a hit somewhere; the sample as a whole holds those more often.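 Treatment: one concentration, 48 hours, 96-well format. Scoring: percent growth, with anything below 10 considered active.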 Values without a mark were called inactive. Activity calls are given as the source filed them.
# System: UACC-257 melanoma
# Experiment: NCI-60 one-dose screen, 48 h (100 = growth as untreated, 0 = no growth, -100 = all killed)
# Details: 10 µM unless noted
row,Compound,growth
1,Nc1nc(=S)c2ncn(C3OC(COP(=O)(O)O)C(O)C3O)c2[nH]1 (stereo not given),36.7%
2,COc1ccc(/C=N/NC(=O)CCN2c3ccccc3Sc3ccccc32)cc1,99.8%
3,c1cnc2[nH]cc(-c3csc(-c4cn(CCCN5CCOCC5)c5ccccc45)n3)c2c1,85%
4,S=C1CCSC(=S)N1CCCN1C(=S)CCSC1=S,89%
5,COc1ccc(C(=O)Nc2ncc(Cc3ccc(F)cc3)s2)cc1,56%
6,C=C1C(=O)O[C@H]2[C@H]1CC/C(COC(=O)NCc1cc[nH]c1)=C\CC[C@@]1(C)O[C@@H]21,59.1%
7,CN(C)CCCC1(c2ccc(F)cc2)OCc2cc(-c3cccc4[nH]ccc34)ccc21 (stereo not given),-5.65% (active)
8,COC(C(=O)[C@@H](O)[C@@H](C)O)[C@@H]1Cc2cc3cc(O[C@H]4C[C@@H](O[C@H]5C[C@@H](O)[C@H](O)C(C)O5)[C@H](O)C(C)O4)c(C)c(O)c3c(O)c2C(=O)[C@H]1O[C@H]1C[C@@H](O[C@H]2C[C@@H](O[C@H]3C[C@@H](O)[C@H](OC)C(C)O3)[C@@H](O)C(C)O2)[C@H](O)C(C)O1 (stereo not given in full),-21.7% (active)
9,CCNc1cc(-c2cccc(OC(F)(F)F)c2)nc2ccc(N3CCCC3)cc12,11.1%
10,CCNc1nc(-c2ccc(Cl)c(OC)c2)c(-c2ccnc(NCCCNS(=O)(=O)c3ccc(Cl)cc3)n2)s1,29.2%
11,Cc1nc2c(=O)[nH]c(SCC(=O)Nc3cccc(F)c3)nc2[nH]c1=O,98.9%
12,Cc1ccc(-c2nc3nc(-c4ccc(F)cc4)nc(N4CCNCC4)c3o2)cc1,105%
13,O=C(/C=C(/C=C/c1cccc2[nH]ccc12)OB(F)F)/C=C/c1cccc2[nH]ccc12,-47.3% (active)
14,Oc1c(Cl)cc(Cl)c2ccc(Cn3cc(-c4cc(C(F)(F)F)cc(C(F)(F)F)c4)nn3)nc12,49.9%
15,CC[C@@H](C(=O)[C@@H](C)[C@@H](O)[C@H](C)[C@@H]1O[C@@H]([C@@H](CC)C(=O)NCCc2ccc(F)cc2)CC[C@@H]1C)C1O[C@]2(C=CC(=O)[C@]3(CC[C@@](C)([C@H]4CC[C@](O)(CC)[C@H](C)O4)O3)O2)[C@H](C)C[C@@H]1C (stereo not given in full),43.5%
16,c1cc2[nH]ncc2cc1-c1nc2ccc3[nH]ncc3c2c2c1CCCC2,20.2%
17,C#CCOc1cccc(Nc2ncnc3c(NC(=O)C=C)cccc23)c1,33%
18,N#Cc1cnc(NCCc2ccncc2)nc1-n1cnc2ccccc21,102%
19,CCOC(=O)c1c(NC(=O)c2ccc(C(C)C)cc2)sc2c(CN(C)C)c(O)ccc12,67.3%
20,COc1ccc(N2CCC(=O)NC2=S)cc1,108%
21,Oc1c(Cl)cc(Cl)c2ccc(Cn3cc(-c4cc(F)cc(F)c4)nn3)nc12,60.4%
22,CO/N=C(/C)c1ccc(NC(=O)CSc2nnc(-c3ccncc3)n2-c2ccccc2)cc1,50.6%
23,O=C1c2cccnc2C(=O)c2c1c(C(=O)NCCn1ccnc1)c1ccccn21,-29% (active)
24,O=C1NC(=O)c2c1c1c3ccccc3ccc1c1[nH]c3ccc(Br)cc3c21,51.9%
25,Cc1ccc(-c2nc3nc(-c4ccccc4)nc(N4CCNCC4)c3o2)cc1,-89.2% (active)
26,CC(C)(C)n1cc(-c2ccnc(NCCNS(=O)(=O)c3cccc(F)c3)c2)c(-c2ccccc2)n1,98.9%
27,Cc1c(-n2nnc(-c3nc4ccccc4s3)c2N)c(=O)n(-c2ccccc2)n1C,102%

# System: M14 melanoma
# Experiment: as above
# Details: 10 µM unless noted
row,Compound,growth
1,Cc1ccc(Cl)cc1Nc1nc(C(F)(F)F)ccc1C(=O)N/N=C/c1cccnc1,47.9%
2,Fc1ccc(-c2nn(-c3ccccc3)cc2-c2nc3ccccc3o2)cc1,48.2%
3,CCOC(=O)C(=Cc1cccc(Br)c1)C(=O)OCC,32.9%
4,CCOC(=O)c1cc2c(=O)oc3ccccc3c2oc1=O,118%
5,O=C(Nc1cc(Cl)ccc1O)c1ccc(Nc2ccnc(C(F)(F)F)c2)cc1,46.8%
6,C=C(C)[C@@H]1CC[C@]2(C(=O)O)CC[C@]3(C)[C@H](CC[C@@H]4[C@@]5(C)C[C@@H](Cc6cn(CCO[C@@H]7O[C@H](COC(C)=O)[C@H](OC(C)=O)[C@H](OC(C)=O)[C@H]7OC(C)=O)nn6)[C@H](O)C(C)(C)[C@@H]5CC[C@]43C)[C@@H]12,81.2%
7,CC(C)CCC[C@@H](C)[C@H]1CC[C@H]2[C@@H]3CC=C4C[C@@H](C(C(=O)O)C(=O)O)CC[C@]4(C)[C@H]3CC[C@]12C,-72.9% (active)
8,O=S(=O)(Nc1ccc(Cl)cc1)c1ccc(-c2cnc(C3CC3)o2)cc1,22%
9,C#CCOc1ccc2ncnc(Nc3ccc(NC(=O)CCl)cc3)c2c1,4.03% (active)
10,CCOC(=O)C1=C(NC)OCC1=O,102%
11,COC(=O)c1c2c(c(C)[n+]([O-])c1C)C(=O)C=C(NCc1ccc(Br)cc1)C2=O,-83.9% (active)
12,CCN(CC)CCOc1ccc(-c2c(-c3ccccc3)c(=O)oc3ccccc23)cc1,88.2%
13,Nc1nc(=S)c2ncn(C3OC(COP(=O)(O)O)C(O)C3O)c2[nH]1 (stereo not given),14.6%
14,COc1ccc(/C=N/NC(=O)CCN2c3ccccc3Sc3ccccc32)cc1,65.4%
15,c1cnc2[nH]cc(-c3csc(-c4cn(CCCN5CCOCC5)c5ccccc45)n3)c2c1,14.5%
16,S=C1CCSC(=S)N1CCCN1C(=S)CCSC1=S,83.1%
17,COc1ccc(C(=O)Nc2ncc(Cc3ccc(F)cc3)s2)cc1,16.4%
18,C=C1C(=O)O[C@H]2[C@H]1CC/C(COC(=O)NCc1cc[nH]c1)=C\CC[C@@]1(C)O[C@@H]21,32.7%
19,COC(C(=O)[C@@H](O)[C@@H](C)O)[C@@H]1Cc2cc3cc(O[C@H]4C[C@@H](O[C@H]5C[C@@H](O)[C@H](O)C(C)O5)[C@H](O)C(C)O4)c(C)c(O)c3c(O)c2C(=O)[C@H]1O[C@H]1C[C@@H](O[C@H]2C[C@@H](O[C@H]3C[C@@H](O)[C@H](OC)C(C)O3)[C@@H](O)C(C)O2)[C@H](O)C(C)O1 (stereo not given in full),-17.9% (active)

row,Compound,growth
1,CCNc1cc(-c2cccc(OC(F)(F)F)c2)nc2ccc(N3CCCC3)cc12,7.92% (active)
2,CCNc1nc(-c2ccc(Cl)c(OC)c2)c(-c2ccnc(NCCCNS(=O)(=O)c3ccc(Cl)cc3)n2)s1,23%
3,Cc1nc2c(=O)[nH]c(SCC(=O)Nc3cccc(F)c3)nc2[nH]c1=O,96.1%
4,Cc1ccc(-c2nc3nc(-c4ccc(F)cc4)nc(N4CCNCC4)c3o2)cc1,-70.9% (active)
5,O=C(/C=C(/C=C/c1cccc2[nH]ccc12)OB(F)F)/C=C/c1cccc2[nH]ccc12,-34.2% (active)
6,Oc1c(Cl)cc(Cl)c2ccc(Cn3cc(-c4cc(C(F)(F)F)cc(C(F)(F)F)c4)nn3)nc12,47.8%
7,CC[C@@H](C(=O)[C@@H](C)[C@@H](O)[C@H](C)[C@@H]1O[C@@H]([C@@H](CC)C(=O)NCCc2ccc(F)cc2)CC[C@@H]1C)C1O[C@]2(C=CC(=O)[C@]3(CC[C@@](C)([C@H]4CC[C@](O)(CC)[C@H](C)O4)O3)O2)[C@H](C)C[C@@H]1C (stereo not given in full),25.4%
8,c1cc2[nH]ncc2cc1-c1nc2ccc3[nH]ncc3c2c2c1CCCC2,2.16% (active)
9,C#CCOc1cccc(Nc2ncnc3c(NC(=O)C=C)cccc23)c1,19.9%
10,N#Cc1cnc(NCCc2ccncc2)nc1-n1cnc2ccccc21,47.9%
11,CCOC(=O)c1c(NC(=O)c2ccc(C(C)C)cc2)sc2c(CN(C)C)c(O)ccc12,-64% (active)
12,COc1ccc(N2CCC(=O)NC2=S)cc1,98.7%
13,Oc1c(Cl)cc(Cl)c2ccc(Cn3cc(-c4cc(F)cc(F)c4)nn3)nc12,61.5%
14,CO/N=C(/C)c1ccc(NC(=O)CSc2nnc(-c3ccncc3)n2-c2ccccc2)cc1,74.8%
15,O=C1c2cccnc2C(=O)c2c1c(C(=O)NCCn1ccnc1)c1ccccn21,7.17% (active)
16,O=C1NC(=O)c2c1c1c3ccccc3ccc1c1[nH]c3ccc(Br)cc3c21,15.5%
17,Cc1ccc(-c2nc3nc(-c4ccccc4)nc(N4CCNCC4)c3o2)cc1,-84.7% (active)
18,CC(C)(C)n1cc(-c2ccnc(NCCNS(=O)(=O)c3cccc(F)c3)c2)c(-c2ccccc2)n1,94.8%
19,Cc1c(-n2nnc(-c3nc4ccccc4s3)c2N)c(=O)n(-c2ccccc2)n1C,110%
